Consider 16 molecules from ChEMBL document CHEMBL1961873, “Compounds: GSK PKIS; Assays: Nanosyn kinase panel” (2012).

In test [1] the target is MAP/microtubule affinity-regulating kinase 3 (Homo sapiens) (UniProt P27448). The settings on record: at 1 µM.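 Further: reported values are averaged percent inhibition of MARK3.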
Test [2] addresses T1, MAP/microtubule affinity-regulating kinase 4 (Homo sapiens) (UniProt Q96L34).
T1 sequence (whole entry): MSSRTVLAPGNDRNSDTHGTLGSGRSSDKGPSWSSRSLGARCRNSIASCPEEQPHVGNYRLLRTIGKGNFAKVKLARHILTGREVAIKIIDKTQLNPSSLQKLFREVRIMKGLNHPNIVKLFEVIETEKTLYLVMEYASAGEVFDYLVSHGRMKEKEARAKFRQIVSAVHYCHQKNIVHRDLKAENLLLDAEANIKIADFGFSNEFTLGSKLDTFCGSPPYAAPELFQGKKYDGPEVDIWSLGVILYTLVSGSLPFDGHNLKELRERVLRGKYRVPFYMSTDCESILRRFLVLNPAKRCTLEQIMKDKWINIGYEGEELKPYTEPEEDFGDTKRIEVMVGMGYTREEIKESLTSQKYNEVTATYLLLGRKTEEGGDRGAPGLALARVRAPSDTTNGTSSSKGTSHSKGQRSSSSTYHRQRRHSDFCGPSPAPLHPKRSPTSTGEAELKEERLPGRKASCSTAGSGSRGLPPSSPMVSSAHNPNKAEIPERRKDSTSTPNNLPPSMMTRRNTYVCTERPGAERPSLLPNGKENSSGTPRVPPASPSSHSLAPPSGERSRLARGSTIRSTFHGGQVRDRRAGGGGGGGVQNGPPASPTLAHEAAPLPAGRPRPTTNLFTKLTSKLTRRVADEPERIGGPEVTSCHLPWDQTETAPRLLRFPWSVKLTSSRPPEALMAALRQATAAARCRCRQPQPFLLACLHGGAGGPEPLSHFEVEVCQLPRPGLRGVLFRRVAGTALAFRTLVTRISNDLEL
To be noted: at 0.1 µM.

The target in test [3] is T1, MAP/microtubule affinity-regulating kinase 4 (Homo sapiens). To be noted: at 1 µM.
Test [4] deals with Maternal embryonic leucine zipper kinase (Homo sapiens) (UniProt Q14680). To be noted: at 0.1 µM.
Sequence of Maternal embryonic leucine zipper kinase (Homo sapiens) (Q14680 whole entry, looked up): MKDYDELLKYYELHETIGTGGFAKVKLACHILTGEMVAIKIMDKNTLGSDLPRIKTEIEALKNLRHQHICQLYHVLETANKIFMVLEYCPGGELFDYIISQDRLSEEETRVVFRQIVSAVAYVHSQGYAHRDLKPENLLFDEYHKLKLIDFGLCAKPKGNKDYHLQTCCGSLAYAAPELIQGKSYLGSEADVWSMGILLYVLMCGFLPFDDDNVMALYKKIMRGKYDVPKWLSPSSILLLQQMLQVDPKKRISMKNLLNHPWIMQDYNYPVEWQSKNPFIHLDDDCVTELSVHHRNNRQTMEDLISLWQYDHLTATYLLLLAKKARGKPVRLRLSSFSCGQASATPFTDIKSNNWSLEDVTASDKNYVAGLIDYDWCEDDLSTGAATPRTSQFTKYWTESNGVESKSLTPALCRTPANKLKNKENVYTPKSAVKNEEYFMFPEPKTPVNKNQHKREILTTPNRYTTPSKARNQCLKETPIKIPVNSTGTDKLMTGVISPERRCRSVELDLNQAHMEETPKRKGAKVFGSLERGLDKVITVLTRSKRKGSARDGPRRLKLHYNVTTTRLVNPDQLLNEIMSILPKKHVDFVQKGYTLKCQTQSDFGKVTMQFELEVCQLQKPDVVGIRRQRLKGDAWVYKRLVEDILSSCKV
For test [5] the target is unchanged. The settings on record: at 1 µM.
Test [6] concerns the target MAP kinase-interacting serine/threonine-protein kinase 1 (Homo sapiens) (UniProt Q9BUB5). The settings on record: at 0.1 µM.
Test [7] has the same target. To be noted: at 1 µM.
The target of test [8] is MAP kinase-interacting serine/threonine-protein kinase 2 (Homo sapiens) (UniProt Q9HBH9). The settings on record: at 0.1 µM.
Sequence of MAP kinase-interacting serine/threonine-protein kinase 2 (Homo sapiens) (Q9HBH9 whole entry, looked up): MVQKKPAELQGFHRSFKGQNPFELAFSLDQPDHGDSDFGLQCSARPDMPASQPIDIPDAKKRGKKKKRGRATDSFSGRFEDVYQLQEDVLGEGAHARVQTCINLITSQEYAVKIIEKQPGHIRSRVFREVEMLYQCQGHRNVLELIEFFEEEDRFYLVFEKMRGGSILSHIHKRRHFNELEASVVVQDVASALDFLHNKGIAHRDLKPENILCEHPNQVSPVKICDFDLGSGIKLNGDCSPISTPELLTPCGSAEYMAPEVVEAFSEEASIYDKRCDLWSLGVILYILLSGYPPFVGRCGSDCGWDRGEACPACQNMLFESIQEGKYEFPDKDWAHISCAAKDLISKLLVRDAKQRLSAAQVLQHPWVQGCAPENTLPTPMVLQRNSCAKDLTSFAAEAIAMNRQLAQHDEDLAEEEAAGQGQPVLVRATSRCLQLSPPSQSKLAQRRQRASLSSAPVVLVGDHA
Test [9] has the same target. The settings on record: at 1 µM.
Test [10] deals with Serine/threonine-protein kinase MARK2 (Homo sapiens) (UniProt Q7KZI7). The settings on record: at 0.1 µM.
Sequence of Serine/threonine-protein kinase MARK2 (Homo sapiens) (Q7KZI7 whole entry): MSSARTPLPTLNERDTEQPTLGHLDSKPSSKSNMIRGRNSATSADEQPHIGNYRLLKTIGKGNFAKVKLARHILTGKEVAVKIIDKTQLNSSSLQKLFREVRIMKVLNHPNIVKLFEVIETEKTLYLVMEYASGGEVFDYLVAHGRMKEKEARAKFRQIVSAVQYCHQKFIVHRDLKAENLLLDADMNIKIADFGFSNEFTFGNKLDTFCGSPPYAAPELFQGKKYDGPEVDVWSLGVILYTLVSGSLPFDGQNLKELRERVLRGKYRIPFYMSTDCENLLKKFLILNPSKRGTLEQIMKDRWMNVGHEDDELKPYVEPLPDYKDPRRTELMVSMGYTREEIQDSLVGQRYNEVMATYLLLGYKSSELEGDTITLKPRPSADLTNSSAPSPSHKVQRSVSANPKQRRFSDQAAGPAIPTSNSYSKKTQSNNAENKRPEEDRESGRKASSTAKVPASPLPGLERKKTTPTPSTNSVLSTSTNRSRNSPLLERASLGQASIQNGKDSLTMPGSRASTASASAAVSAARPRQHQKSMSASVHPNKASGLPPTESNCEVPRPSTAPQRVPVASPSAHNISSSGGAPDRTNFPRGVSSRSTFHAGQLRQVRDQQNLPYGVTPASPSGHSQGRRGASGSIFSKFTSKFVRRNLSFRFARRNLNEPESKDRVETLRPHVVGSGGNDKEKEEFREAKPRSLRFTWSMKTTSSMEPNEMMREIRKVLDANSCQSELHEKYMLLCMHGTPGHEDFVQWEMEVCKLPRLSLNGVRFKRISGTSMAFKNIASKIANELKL

Structures are written as SMILES.

Sequence of MAP kinase-interacting serine/threonine-protein kinase 1 (Homo sapiens) (Q9BUB5 whole entry, looked up): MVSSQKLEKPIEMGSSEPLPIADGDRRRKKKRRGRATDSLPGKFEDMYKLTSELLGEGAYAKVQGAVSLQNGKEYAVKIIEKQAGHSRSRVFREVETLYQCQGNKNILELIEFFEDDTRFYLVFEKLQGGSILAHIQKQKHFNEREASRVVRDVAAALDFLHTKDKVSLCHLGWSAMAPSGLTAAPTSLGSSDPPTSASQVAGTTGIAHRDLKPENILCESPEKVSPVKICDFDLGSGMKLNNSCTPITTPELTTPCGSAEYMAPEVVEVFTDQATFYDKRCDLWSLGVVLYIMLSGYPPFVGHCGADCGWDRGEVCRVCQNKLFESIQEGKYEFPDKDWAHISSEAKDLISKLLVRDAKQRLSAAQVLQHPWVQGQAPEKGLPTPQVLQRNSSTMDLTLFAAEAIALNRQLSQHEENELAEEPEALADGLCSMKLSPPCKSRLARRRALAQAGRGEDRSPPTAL
Sequence of MAP/microtubule affinity-regulating kinase 3 (Homo sapiens) (P27448 whole entry, looked up): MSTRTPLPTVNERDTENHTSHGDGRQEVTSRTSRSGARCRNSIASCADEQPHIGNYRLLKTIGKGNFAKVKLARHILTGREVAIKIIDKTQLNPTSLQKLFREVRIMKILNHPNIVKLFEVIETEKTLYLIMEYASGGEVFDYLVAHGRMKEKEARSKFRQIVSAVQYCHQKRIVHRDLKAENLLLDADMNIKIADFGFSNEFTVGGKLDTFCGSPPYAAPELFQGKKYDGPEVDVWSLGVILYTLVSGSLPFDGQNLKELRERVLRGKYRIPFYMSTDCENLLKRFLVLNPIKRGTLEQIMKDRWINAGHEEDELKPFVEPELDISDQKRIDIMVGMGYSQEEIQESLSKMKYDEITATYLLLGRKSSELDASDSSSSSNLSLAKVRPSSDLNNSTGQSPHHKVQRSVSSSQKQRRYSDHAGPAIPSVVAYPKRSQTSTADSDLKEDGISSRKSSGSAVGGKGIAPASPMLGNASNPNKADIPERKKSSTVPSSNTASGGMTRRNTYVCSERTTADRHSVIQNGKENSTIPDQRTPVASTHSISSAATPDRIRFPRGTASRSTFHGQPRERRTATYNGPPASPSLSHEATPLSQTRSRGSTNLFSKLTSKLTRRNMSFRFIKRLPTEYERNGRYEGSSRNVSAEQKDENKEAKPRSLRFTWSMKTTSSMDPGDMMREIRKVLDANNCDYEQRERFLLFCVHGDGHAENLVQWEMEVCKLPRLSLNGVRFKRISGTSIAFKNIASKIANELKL

Regarding `O=C1NC(=O)C(c2ccccc2Cl)=C1Nc1cccc(O)c1`, the inhibition (in general, the change of the read-out against control, counted positive when it falls) in [1] stood at 13.6%; in test [2], 0.9%; in test [3], 8.27%; in test [4], 1.6%; in test [5] it was 4.56%; in [6], 0.62%. Moreover, the inhibition was determined as 2.78% in test [7], 0.71% in [8], 0.58% in [9] and 1.47% in [10].
Consider `COC(=O)Nc1nc2cc(Oc3ccc(NC(=O)Nc4cccc(C(=O)O)c4)cc3)ccc2[nH]1`, for which the inhibition in [1] was 3.98%; in test [2], -0.3%; in test [3] it was 1.97%; in test [4], -0.21%; in test [5], 0.37%; in [6] it was -0.48%. Also, the inhibition in [7] was 8.3%; in [8], 0.28%; in test [9], 3.85%; in test [10], -2.31%.
With `CS(=O)(=O)CCNCc1nc(-c2ccc3ncnc(Nc4ccc(F)c(Cl)c4)c3c2)cs1`, the inhibition in [1] was -1.39%; in [2], -0.14%; in test [3], 0.31%; in [4], -1.18%; in [5], 3.48%; in [6], 10.6%. The inhibition was 50.4% in test [7], 13.4% in test [8], 55.7% in test [9] and -0.48% in [10].
For `CCCN1CCC(Oc2cc(Nc3nc(Nc4cccc(F)c4C(N)=O)c4cc[nH]c4n3)c(OC)cc2Cl)CC1`, the inhibition in [1] is 1.93%; in [2] it was -0.13%; in test [3], 2.83%; in test [4], 1.25%; in test [5], 21.2%; in test [6] it was 1.13%. For the same molecule, the inhibition in test [7] was 3.91%; in [8] it was 0.85%; in [9], 0.99%; in test [10], -0.3%.
Regarding `NCc1ccc(-c2nc(-c3ccc(Cl)c(O)c3)c(-c3ccncc3)[nH]2)cc1`, the inhibition in test [1] is 5.09%; in [2], 0.06%; in [3], 2.57%; in [4], 0.75%; in [5] it was -1.02%; in [6], -2.18%. Further, the inhibition was 6.58% in [7], 1.14% in test [8], 4.8% in test [9] and -0.38% in test [10].
In the case of `Cn1cc(C=C2C(=O)Nc3cccnc32)c2ccccc21`, the inhibition in test [1] is 7.16%; in [2], 1.67%; in test [3], 6.49%; in [4] it was 4.43%; in test [5], 23.5%; in [6], 3.06%. Besides, the inhibition in [7] is 15.5%; in test [8], 1.53%; in test [9], 15.3%; in test [10], 1.17%.
Take `COc1cc2c(cc1Nc1nc(N3CCc4ccccc43)c3cc[nH]c3n1)N(C(=O)CN(C)C)CC2`: the inhibition in test [1] came to 6.25%; in [2], 0.37%; in test [3], 1.93%; in [4] it was 1.9%; in [5] it was 2.27%; in test [6], 1.09%. The inhibition in test [7] was found to be 5.08%; in test [8], 0.08%; in test [9], 7.67%; in test [10], 1.14%.
Take `O=C(Nc1n[nH]c2nc(-c3ccco3)c(Br)cc12)C1CC1`: the inhibition is -5.02% in test [1]; 1.46% in test [2]; 2.43% in test [3]; 2.96% in test [4]; 7.3% in [5]; 3.3% in [6]. For the same molecule, the inhibition in test [7] is 13.9%; in test [8], 1.26%; in [9], 1.34%; in [10] it was -0.08%.
Turning to `Cc1ccc(C(=O)NC2CCCCC2)cc1-c1ccc(C(=O)NCC2CC2)cc1`, the inhibition in test [1] was determined as 2.82%; in [2], 1.51%; in test [3], 1.5%; in [4] it was 1.92%; in [5], 2.41%; in [6] it was 1.78%. Besides, the inhibition is 2.58% in [7], 0.32% in [8], -0.44% in [9] and 0.34% in test [10].
For `COc1ccc2cc(-c3c(-c4ccncc4)nc(-c4ccc([S+](C)[O-])cc4)n3C)ccc2c1` (stereo not given), the inhibition in test [1] was found to be 0.76%; in test [2], 1.4%; in test [3], 1.07%; in test [4] it was 2.76%; in test [5], 6.5%; in test [6] it was 2.19%. Moreover, the inhibition was 3.02% in test [7], 0.53% in test [8], 0.5% in test [9] and 0.3% in [10].
On to `Fc1cccc(COc2ccc(Nc3ncnc4cc(-c5ccc[nH]5)sc34)cc2Cl)c1`, for which the inhibition is -1.25% in [1]; 1.49% in test [2]; 1.57% in [3]; 4.24% in test [4]; 5.38% in test [5]; 1% in test [6]. Also, the inhibition in test [7] is 7.21%; in [8], 0.75%; in test [9] it was 3.83%; in test [10], -1.15%.
With `NC(=O)c1ccc(-c2nc(-c3ccccn3)c(-c3ccc4c(c3)OCO4)[nH]2)cc1`, the inhibition in [1] worked out at 11%; in test [2] it was 1.03%; in [3] it was 0.93%; in test [4], 2.76%; in test [5], 2.1%; in [6] it was 1.26%. For the same molecule, the inhibition is 5.1% in [7], 1.27% in test [8], 3.13% in test [9] and -0.01% in test [10].
Turning to `CN1CCC(C(=O)Nc2n[nH]c3nnc(-c4ccccc4)cc23)CC1`, the inhibition in [1] was 4.62%; in test [2], 2.21%; in test [3] it was 3.02%; in [4], 3.21%; in test [5], 5.92%; in test [6], 6.32%. The inhibition in [7] amounted to 13.6%; in test [8], 2.9%; in test [9] it was 8.1%; in test [10], 1.18%.
For the molecule `Cc1nnc(-c2ccc(C)c(-c3ccc(C(=O)Nc4cccc(C#N)c4)cc3)c2)o1`, the inhibition was 4.82% in test [1]; 0.41% in [2]; 1.13% in [3]; -0.46% in test [4]; 6.64% in test [5]; 1.54% in [6]. In addition, the inhibition was 4.88% in [7], 0.9% in test [8], 3.32% in test [9] and -1.11% in test [10].
As for `Cc1cccc(-c2n[nH]cc2-c2ccc3ncccc3n2)n1`, the inhibition in test [1] is 0.24%; in [2] it was -0.19%; in test [3] it was -0.68%; in [4], 1.01%; in test [5], 4.06%; in test [6], 0.44%. Further, the inhibition in test [7] is 2.25%; in [8], 0.2%; in [9] it was 3.14%; in test [10], -0.96%.
As for `CCn1c(-c2nonc2N)nc2c(N3CCCC3)nccc21`, the inhibition is -0.19% in [1]; 2.01% in test [2]; 3.21% in [3]; 0.66% in [4]; 6.1% in test [5]; -0.54% in test [6]. The inhibition in test [7] is 5.25%; in [8], -1.08%; in test [9], 1.33%; in test [10], 2.95%.
